# Shown are actives, neighbours in structure and some others; about 2.5% of the full set was active somewhere.
# MEKK2mut PB1 HTS: signal of MEK5 binding to mutant human MEKK2 PB1 domain. bead flow cytometry, Alexa488-MEK5 binding to MEKK2 mutant. percent response, % at 10 µM. hit rate 0.35% among 290,000. AID 1530; in the data active = percent response above about 24%, passing the limit was not always enough
# MEKK2wt PB1 HTS: raises or lowers MEK5 binding to wildtype human MEKK2 PB1 domain; Q9Y2U5; bead flow cytometry, Alexa488-MEK5 binding to MEKK2 WT; actives lie on both sides; binding response (% of control), % at 10 µM; hit rate 1.1% among 290,000; in the data active = binding response below about 67% or above about 130%; inconclusive = no clear call, values can overlap the other calls; inactive = in between
# MEKK3 PB1 HTS: raises or lowers MEK5 binding to the human MEKK3 PB1 domain; Q99759; bead-based flow cytometry, Alexa488-MEK5 binding to MEKK3; actives lie on both sides; 0 = blocked by unlabeled MEK5, 100 = vehicle; binding response (% of control), % at 10 µM; hit rate 1.4% among 290,000;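 active = binding response more than 3 SD above or below the average of its plate-row segment, actives on both sides; inconclusive = wells at one plate position flagged as instrument error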;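 note: Alexa488 bead fluorescence after subtracting the streptavidin-only scavenger bead signal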
# UBC13 polyUb: blocks human UBC13 polyubiquitin chain formation. TR-FRET. inhibition, % at 20 µM. hit rate 0.47% among 330,000. AID 485273; in the data active = inhibition above about 45%, passing the limit was not always enough; inconclusive = no clear call, values can overlap the other calls
# Rce1 inh: yeast Ras-converting enzyme inhibition; Q03530; yeast membranes, quenched prenylated peptide cleavage fluorescence; calls only; hit rate 0.27% among 290,000; AID 2563;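 active = fall in fluorescence gain of 50% or more versus controls, with final raw signal at or below 3038400; inconclusive = same 50% fall but final raw signal above 3038400; inactive = fall in fluorescence gain under 50%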
# Target sequence (Q03530 whole entry, looked up): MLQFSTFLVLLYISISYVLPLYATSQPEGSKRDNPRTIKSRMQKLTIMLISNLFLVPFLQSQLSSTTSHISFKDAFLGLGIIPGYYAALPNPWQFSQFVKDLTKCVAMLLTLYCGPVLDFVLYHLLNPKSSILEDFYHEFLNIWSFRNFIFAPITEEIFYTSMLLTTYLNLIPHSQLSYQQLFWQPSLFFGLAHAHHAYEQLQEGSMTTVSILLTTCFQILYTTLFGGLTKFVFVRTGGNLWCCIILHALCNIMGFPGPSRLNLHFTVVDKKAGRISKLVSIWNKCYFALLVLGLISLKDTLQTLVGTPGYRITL
# MEKK2wt confirm: raises or lowers MEK5 binding to wildtype human MEKK2, retest; shares compounds with MEKK3 PB1 HTS; bead flow cytometry, Alexa488-MEK5 binding to MEKK2 WT; actives lie on both sides; binding response (% of control), % at 10 µM; hit rate 2.4% among 5,900; AID 1892; in the data active = binding response below about 16% or above about 210%; inactive = in between
# MEKK2mut-MEK5: signal of MEK5 binding to mutant human MEKK2, retest; percent response, % at 10 µM; hit rate 2% among 5,900; bead flow cytometry, Alexa488-MEK5 binding to MEKK2 mutant; shares compounds with MEKK3 PB1 HTS; in the data active = percent response mostly above about 71%, no sharp cut-off; inactive = mostly below about 38%;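 note: higher means compound restores mutant binding toward wildtype level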
# MEKK3 confirm: confirmation of inhibitors of MEK5 binding to human MEKK3; hit rate 1.8% among 5,900; AID 1894; bead flow cytometry, Alexa488-MEK5 binding to MEKK3; hits give low values; shares compounds with MEKK3 PB1 HTS; binding response (% of control), % at 10 µM;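 active = binding response below 72% of control, or above a set upper limit, though filed actives all read lower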;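 note: lower values mean stronger disruption of MEK5 binding to MEKK3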
# Casp3 UBC13 ctr: inhibits human caspase-3 in UBC13 counter-screen. hit rate 4% among 1,400. shares compounds with UBC13 polyUb. inhibition, % at 20 µM. Recombinant caspase-3, Caspase-Glo 3/7 luminescence, 60 min;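 active = mean inhibition across replicates above about 26%, limit read from the data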
# Target sequence (P42574 whole entry, looked up): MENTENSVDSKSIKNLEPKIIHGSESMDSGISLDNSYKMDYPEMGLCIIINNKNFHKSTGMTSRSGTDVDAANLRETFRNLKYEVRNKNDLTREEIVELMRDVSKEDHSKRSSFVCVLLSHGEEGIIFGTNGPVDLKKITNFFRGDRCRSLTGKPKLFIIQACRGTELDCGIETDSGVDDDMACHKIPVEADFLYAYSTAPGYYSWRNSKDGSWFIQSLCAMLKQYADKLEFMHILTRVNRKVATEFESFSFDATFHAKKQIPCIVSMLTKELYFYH
# UBC13 confirm: human UBC13 polyubiquitin inhibition, confirmed. inhibition, % at 10 µM. hit rate 68% among 1,400. shares compounds with UBC13 polyUb. UBC13 polyubiquitination, TR-FRET, biochemical; in the data active = inhibition above about 45%; inconclusive = no clear call, values can overlap the other calls
# Numbers stand for hits; . = inactive; ? = inconclusive; / = no result shown; + = active, no number; [ ] = remark or other dose.
SMILES,MEKK2mut PB1 HTS,MEKK2wt PB1 HTS,MEKK3 PB1 HTS,UBC13 polyUb,Rce1 inh,MEKK2wt confirm,MEKK2mut-MEK5,MEKK3 confirm,Casp3 UBC13 ctr,UBC13 confirm
NC(=O)c1nsc(C(=O)N(c2ccc(Cl)cc2)C(C(=O)NCC2CCCO2)c2cccs2)c1N (stereo unspecified),.,.,.,46,.,/,/,/,.,50
CCCC[C@@H]1CNCCN1CCc1cc(C(F)(F)F)cc(C(F)(F)F)c1,/,/,/,55,.,/,/,/,.,.
Nc1nc(N(Cc2ccccc2)Cc2ccccc2)nc(C(F)(F)F)n1,/,/,/,.,/,/,/,/,/,/
Cc1ccc(N2C(=O)C3C(C2=O)N2CCCN2C3c2ccccc2)cc1C (stereo unspecified),.,.,.,.,.,/,/,/,/,/
O=C(Nc1ccc(F)cc1)Nc1ccc(Cl)cn1,.,.,.,.,.,/,/,/,/,/
Cc1ccc(-c2csc(NC(=O)CSc3nc4ccccc4c(=O)n3CCCN(C)C)n2)cc1,67,207,.,89,.,/,/,/,.,94
COc1ccc(-c2cc(C(=O)NCCCN3CCCC3=O)c3ccccc3n2)cc1,/,/,/,47,+,/,/,/,.,54
COc1ccc(C(CCNCc2ccc(F)cc2)c2ccc(F)cc2)cc1 (stereo unspecified),.,.,.,.,.,/,/,/,/,/
CCCCCCCCCCCCCCCC[n+]1ccc(/C=N/O)cc1,.,150,.,91,/,257,181,.,.,88
N#Cc1cnn(-c2ccccc2)c1NC(=O)c1ccccc1F,/,/,/,.,/,/,/,/,/,/
Oc1ccc(C[C@@H]2CNCCN2CCc2cccc3ccccc23)cc1,/,/,/,.,.,/,/,/,/,/
Cc1cccc(N(C(=O)c2snc(C(N)=O)c2N)C(C(=O)NCC2CCCO2)c2cccs2)c1 (stereo unspecified),.,.,.,62,.,/,/,/,.,71
CCCc1ncc(CN2CCCC(C(=O)Nc3ccc(-c4cccc(OC)c4)cc3)C2)cn1 (stereo unspecified),.,.,.,.,.,/,/,/,/,/
COc1ccc(NC(=O)Cn2c(=O)cnc3ccccc32)cc1S(=O)(=O)N1CCCCC1,/,/,/,.,.,/,/,/,/,/
CCCCN(C)CCNC(=O)c1ccc(Cn2c(=S)[nH]c3ccc(Br)cc3c2=O)cc1,.,171,.,48,.,.,.,.,34,48
C=CCn1c(SCc2ccc(Cl)cc2)nc2cc(C(=O)N3CCC(C(N)=O)CC3)ccc2c1=O,.,.,.,57,.,/,/,/,.,48
COc1ccc(/C=N/Nc2cc(C)nc3ccc(OC)cc23)c(OC)c1,180,389,.,102,.,282,141,.,.,122
Cn1nc(-c2ccc(Cl)cc2)c2cc(C(=O)NC3CC3)sc21,.,.,.,.,.,/,/,/,/,/
COc1ccc(-c2cc3c(=O)n(CC(=O)NCCCN4CCC(Cc5ccccc5)CC4)ncn3n2)cc1,.,.,.,52,.,/,/,/,.,76
C#CCOCCOCCOCCNc1nc(N2CCN(C(=O)C([C@@H](C)O)n3cc([C@@H](N)CCCCN)nn3)CC2)nc(N2CCN(C(=O)[C@H](CCC(=O)O)n3cc([C@@H](N)[C@H](C)CC)nn3)CC2)n1 (stereo partly specified),/,/,/,.,/,/,/,/,/,/
CCOC(=O)c1c(NC(=O)c2ccc(C)cc2)sc2c1CC(C)(C)NC2(C)C,.,138,.,49,.,.,.,.,.,.
CCCCCCCNC(=O)C1(CC2CC(c3cccc(Br)c3)=NO2)CCNCC1 (stereo unspecified),.,191,.,96,.,.,.,.,.,99
CCCCCn1c(SCC(=O)OCC)nc2cc(C(=O)N3CCC(C(N)=O)CC3)ccc2c1=O,.,.,.,.,.,/,/,/,/,/
COc1cc(/C=N/NC(=O)c2nc(-c3ccccc3)n(-c3ccccc3)n2)ccc1O,.,.,.,.,.,/,/,/,/,/
CNC[C@H](Cc1ccccc1)NC[C@@H](Cc1cccc2ccccc12)NCCc1ccc(C)cc1,120,364,.,96,.,255,100,.,.,90
SMILES,MEKK2mut PB1 HTS,MEKK2wt PB1 HTS,MEKK3 PB1 HTS,UBC13 polyUb,Rce1 inh,MEKK2wt confirm,MEKK2mut-MEK5,MEKK3 confirm,Casp3 UBC13 ctr,UBC13 confirm
COc1cccc(NC(=O)COC(=O)c2ccccc2C(=O)N2CCN(c3ccccc3)CC2)c1,.,.,.,.,.,/,/,/,/,/
Cc1ccc(-c2csc(N3CCN(c4cc5c(cc4Cl)nc(C)n5CCN4CCCCC4)CC3)n2)cc1,46,148,.,46,.,.,.,.,.,.
CCC(=O)Oc1ccc(NC(=O)CSCc2ccccc2)cc1,.,.,.,.,.,/,/,/,/,/
N#Cc1nc(-c2cccc3ccccc23)oc1NCCN1CCCCC1,.,159,.,71,.,.,.,.,.,91
CN1CCN(CCCN(Cc2ccco2)C(=S)Nc2ccc(Cl)cc2)CC1,.,.,.,.,.,/,/,/,/,/
COc1ccc2cc3cc(C(=O)Nc4ccccc4N4CCN(C)CC4)oc3nc2c1,.,173,.,68,.,.,.,.,.,.
Cc1ccc(-c2noc(CCC(=O)NCC3CCN(Cc4cccc(C)c4)CC3)n2)cc1,.,.,.,56,.,/,/,/,.,70
Oc1ccccc1Nc1nc(NCc2ccccc2)c2ccccc2n1,67,216,.,50,.,.,.,.,.,49
C#CCOCCOCCOCCNc1nc(N2CCN(C(=O)[C@H](CCCCN)n3cc([C@@H](N)CC(C)C)nn3)CC2)nc(N2CCN(C(=O)[C@H](CCCCN)n3cc([C@@H](N)CC(C)C)nn3)CC2)n1,.,136,.,77,.,.,.,.,.,84
Brc1ccc(-c2nnc3ccc(N4CCN(c5ccccc5)CC4)nn23)cc1,.,-1.0[inhibitor],0.0[inhibitor],62,.,.,.,.,.,.
O=C(COC(=O)CCCCCN=C1NS(=O)(=O)c2ccccc21)Nc1ccc(Cl)c(Cl)c1,.,.,.,49,.,/,/,/,.,.
C#CCOCCOCCOCCNc1nc(N2CCN(C(=O)[C@H]([C@@H](C)CC)n3cc(CCCN=C(N)N)nn3)CC2)nc(N2CCN(C(=O)[C@H](CCCCN)n3cc(CCCC)nn3)CC2)n1,.,172,.,71,.,.,.,.,.,47
CCN(CC)c1ccc(/C=C2\CCC(/C=N/NC(=O)c3ccc(=O)n(C)c3)=C2N2CCOCC2)cc1,.,.,.,53,.,/,/,/,.,.
COc1cc(CN2CCN(S(=O)(=O)c3ccc(F)cc3)CC2)cc(OC)c1OC,.,.,.,.,.,/,/,/,/,/
CC1=C(C)C(O)N(Cc2ccccc2)C1=O (stereo unspecified),.,.,.,.,.,/,/,/,/,/

# Bioassay records deposited in PubChem BioAssay by several laboratories.
